# Compounds without any hit were thinned out: in the full panel of roughly 79,000, 15% have a hit. Values without a mark were called inactive. Active and inactive are the calls of the source. Rule as the data show it: active = growth inhibition above about 70%; inactive = the rest.
# Tests used:
# [1] = NCI Yeast Anticancer Drug Screen. Data for the wt2 strain (AID 169);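 also: 0% = growth of vehicle-treated yeast cultures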; settings: S. cerevisiae wt2 strain growth inhibition, hits give high values
# Outline: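 Growth of compound-treated yeast is measured and expressed as inhibition relative to vehicle-only controls.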
# [2] = NCI Yeast Anticancer Drug Screen. Data for the sgs1 strain (AID 173);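 also: 0% = growth of vehicle-only control cultures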; settings: S. cerevisiae sgs1 mutant, hits give high values
# Outline: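 Strain with an altered DNA repair or cell cycle pathway exposed to compound. Growth then measured. Value = inhibition versus vehicle control.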
# [3] = NCI Yeast Anticancer Drug Screen. Data for the mlh1 rad18 strain (AID 175); settings: S. cerevisiae mlh1 rad18 strain growth inhibition, hits give high values
# Outline: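 A repair-deficient yeast strain is exposed to test compound, and growth is scored relative to vehicle-treated controls.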
# [4] = NCI Yeast Anticancer Drug Screen. Data for the rad18 strain (AID 177); settings: S. cerevisiae rad18 mutant growth inhibition, hits give high values
# Outline: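 DNA-repair-defective yeast; compound treatment; growth inhibition scored against vehicle.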
# [5] = NCI Yeast Anticancer Drug Screen. Data for the rad52 strain (AID 147);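 also: 0% = growth of vehicle-treated control cultures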; settings: S. cerevisiae rad52 mutant growth inhibition, hits give high values
# Outline: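 Growth of repair-deficient yeast cells was compared between compound-treated and vehicle-treated cultures to give percent inhibition.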
# [6] = NCI Yeast Anticancer Drug Screen. Data for the wt1 strain (AID 149);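 also: 0% = growth of vehicle-treated wt1 cultures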; settings: S. cerevisiae wt1 strain (SPY 50644) growth inhibition, hits give high values
# Outline: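 wt1 yeast, compound-treated; % growth inhibition vs vehicle control.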
# [7] = NCI Yeast Anticancer Drug Screen. Data for the rad50EPP+ strain (AID 151);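 also: 0% = growth of vehicle-treated control cultures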; settings: S. cerevisiae rad50 mutant strain, hits give high values
# Outline: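 Measured: growth inhibition of rad50EPP+ yeast. Reference: vehicle-treated controls. Screen uses strains with defined genetic alterations in DNA damage repair or cell cycle control.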
# [8] = NCI Yeast Anticancer Drug Screen. Data for the mgt1 strain (AID 153); settings: S. cerevisiae mgt1 mutant growth inhibition, hits give high values
# Outline: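 Compounds were applied to mgt1 mutant yeast, and growth was then compared against vehicle-treated control cultures to give percent inhibition.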
# [9] = NCI Yeast Anticancer Drug Screen. Data for the rad50 strain (AID 155);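 also: 0% = growth of vehicle-only cultures of the same strain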; settings: S. cerevisiae rad50 strain growth inhibition, hits give high values
# Outline: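 Genetically altered yeast (DNA repair pathway); compound treatment; growth inhibition vs vehicle ctrl.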
# [10] = NCI Yeast Anticancer Drug Screen. Data for the mec2-1 strain (AID 157); settings: S. cerevisiae mec2-1 strain, hits give high values
# Outline: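 Compounds were applied to mec2-1 yeast cells. Their growth was then compared with that of vehicle-treated cultures to give growth inhibition.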
# [11] = NCI Yeast Anticancer Drug Screen. Data for the sgs1 mgt1 strain (AID 161);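 also: 0% = growth of cultures given vehicle only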; settings: S. cerevisiae sgs1 mgt1 strain, hits give high values
# Outline: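 Compounds are added to genetically altered yeast, and growth is compared with cultures given vehicle alone to give percent inhibition.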
# [12] = NCI Yeast Anticancer Drug Screen. Data for the CLN2oe strain (AID 163);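 also: 0% = growth of vehicle-only control cultures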; settings: S. cerevisiae CLN2oe strain, hits give high values
# Outline: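 Cells of an engineered yeast line with disturbed cell-cycle regulation are treated with compound. Inhibition of growth is then calculated relative to the vehicle-treated reference.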
# [13] = NCI Yeast Anticancer Drug Screen. Data for the cln2 rad14 strain (AID 165);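 also: 0% = growth equal to vehicle treated cultures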; settings: S. cerevisiae cln2 rad14 strain, hits give high values
# Outline: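 Strain: cln2 rad14 yeast, altered in cell cycle control and DNA damage repair. Read-out: growth inhibition vs vehicle.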
# [14] = NCI Yeast Anticancer Drug Screen. Data for the bub3 strain (AID 167); settings: S. cerevisiae bub3 mutant strain, hits give high values
# Outline: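 Yeast carrying a defined mutation is treated with each compound, and growth is compared with that of vehicle-exposed cells to give inhibition.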
# [15] = NCI Yeast Anticancer Drug Screen. Data for the mlh1 strain (AID 171);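 also: 0% = growth of vehicle-treated control cultures of the same strain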; settings: S. cerevisiae mlh1 strain growth inhibition, hits give high values
# Outline: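 Test agents were incubated with yeast bearing a defined DNA damage repair or cell cycle control alteration; values are growth inhibition normalised to vehicle-treated cultures.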
# [16] = at 5.0 µM (retest, dose inferred, filed as 0.5)
# [17] = at 50.0 µM (retest, dose inferred, filed as 5.0)
structure (smiles),measurement,setting,value
NC(=O)NC1C(c2ccccc2)=C1c1ccccc1,growth inhibition,[1]; at 1.2 µM,13%
same,growth inhibition,[1]; at 3.7 µM,20%
same,growth inhibition,[1]; at 11.0 µM,45%
same,growth inhibition,[1]; at 33.0 µM,53%
same,growth inhibition,[1]; at 100.0 µM,48%
same,growth inhibition,[2]; at 1.2 µM,8%
same,growth inhibition,[2]; at 3.7 µM,5%
same,growth inhibition,[2]; at 11.0 µM,44%
same,growth inhibition,[2]; at 33.0 µM,56%
same,growth inhibition,[2]; at 100.0 µM,84% (active)
same,growth inhibition,[3]; [16],-104%
same,growth inhibition,[3]; [17],-38%
same,growth inhibition,[3]; at 50.0 µM,44.7%
same,growth inhibition,[4]; at 1.2 µM,-7%
same,growth inhibition,[4]; at 3.7 µM,3%
same,growth inhibition,[4]; at 11.0 µM,34%
same,growth inhibition,[4]; at 33.0 µM,38%
same,growth inhibition,[4]; at 100.0 µM,38%
Oc1c2c(c(O)c3ccccc13)C1(N=N2)c2ccccc2Oc2ccccc21,growth inhibition,[5]; at 1.2 µM,20%
same,growth inhibition,[5]; at 3.7 µM,72% (active)
same,growth inhibition,[5]; at 11.0 µM,98% (active)
same,growth inhibition,[5]; at 33.0 µM,97% (active)
same,growth inhibition,[5]; at 100.0 µM,93% (active)
same,growth inhibition,[6]; at 1.2 µM,2%
same,growth inhibition,[6]; at 3.7 µM,34%
same,growth inhibition,[6]; at 11.0 µM,98% (active)
same,growth inhibition,[6]; at 33.0 µM,98% (active)
same,growth inhibition,[6]; at 100.0 µM,96% (active)
same,growth inhibition,[7]; at 1.2 µM,8%
same,growth inhibition,[7]; at 3.7 µM,54%
same,growth inhibition,[7]; at 11.0 µM,93% (active)
same,growth inhibition,[7]; at 33.0 µM,95% (active)
same,growth inhibition,[7]; at 100.0 µM,85% (active)
same,growth inhibition,[8]; at 1.2 µM,10%
same,growth inhibition,[8]; at 3.7 µM,47%
same,growth inhibition,[8]; at 11.0 µM,98% (active)
same,growth inhibition,[8]; at 33.0 µM,97% (active)
same,growth inhibition,[8]; at 100.0 µM,94% (active)
same,growth inhibition,[9]; at 1.2 µM,17%
same,growth inhibition,[9]; at 3.7 µM,82% (active)
same,growth inhibition,[9]; [16],46%
same,growth inhibition,[9]; at 11.0 µM,98% (active)
same,growth inhibition,[9]; at 33.0 µM,94% (active)
same,growth inhibition,[9]; [17],98% (active)
same,growth inhibition,[9]; at 50.0 µM,98.5% (active)
same,growth inhibition,[9]; at 100.0 µM,90% (active)
same,growth inhibition,[10]; at 1.2 µM,10%
same,growth inhibition,[10]; at 3.7 µM,44%
same,growth inhibition,[10]; [16],31%
same,growth inhibition,[10]; at 11.0 µM,98% (active)
same,growth inhibition,[10]; at 33.0 µM,97% (active)
same,growth inhibition,[10]; [17],98% (active)
same,growth inhibition,[10]; at 50.0 µM,98.7% (active)
same,growth inhibition,[10]; at 100.0 µM,94% (active)
same,growth inhibition,[11]; [16],57%
same,growth inhibition,[11]; [17],98% (active)
same,growth inhibition,[11]; at 50.0 µM,98.6% (active)
same,growth inhibition,[12]; at 1.2 µM,15%
same,growth inhibition,[12]; at 3.7 µM,39%
same,growth inhibition,[12]; at 11.0 µM,98% (active)
same,growth inhibition,[12]; at 33.0 µM,95% (active)
same,growth inhibition,[12]; at 100.0 µM,88% (active)
same,growth inhibition,[13]; [16],19%
same,growth inhibition,[13]; [17],97% (active)
same,growth inhibition,[13]; at 50.0 µM,92.2% (active)
same,growth inhibition,[14]; at 1.2 µM,8%
same,growth inhibition,[14]; at 3.7 µM,62%
same,growth inhibition,[14]; [16],21%
same,growth inhibition,[14]; at 11.0 µM,98% (active)
same,growth inhibition,[14]; at 33.0 µM,96% (active)
same,growth inhibition,[14]; [17],97% (active)
same,growth inhibition,[14]; at 50.0 µM,99% (active)
same,growth inhibition,[14]; at 100.0 µM,93% (active)
same,growth inhibition,[1]; at 1.2 µM,4%
same,growth inhibition,[1]; at 3.7 µM,49%
same,growth inhibition,[1]; at 11.0 µM,98% (active)
same,growth inhibition,[1]; at 33.0 µM,97% (active)
same,growth inhibition,[1]; at 100.0 µM,94% (active)
same,growth inhibition,[15]; at 1.2 µM,13%
same,growth inhibition,[15]; at 3.7 µM,43%
same,growth inhibition,[15]; at 11.0 µM,98% (active)
same,growth inhibition,[15]; at 33.0 µM,97% (active)
same,growth inhibition,[15]; at 100.0 µM,94% (active)
same,growth inhibition,[2]; at 1.2 µM,14%
same,growth inhibition,[2]; at 3.7 µM,81% (active)
same,growth inhibition,[2]; at 11.0 µM,98% (active)
same,growth inhibition,[2]; at 33.0 µM,98% (active)
same,growth inhibition,[2]; at 100.0 µM,95% (active)
same,growth inhibition,[3]; [16],42%
same,growth inhibition,[3]; [17],98% (active)
same,growth inhibition,[3]; at 50.0 µM,98% (active)
same,growth inhibition,[4]; at 1.2 µM,18%
same,growth inhibition,[4]; at 3.7 µM,74% (active)
same,growth inhibition,[4]; at 11.0 µM,98% (active)
same,growth inhibition,[4]; at 33.0 µM,96% (active)
same,growth inhibition,[4]; at 100.0 µM,92% (active)
CCN1CCC(O)(c2ccc(Oc3ccc(C)cc3)cc2)C(C(=O)c2ccc(Oc3ccc(C)cc3)cc2)C1 (centres undefined),growth inhibition,[5]; at 1.2 µM,-28%
same,growth inhibition,[5]; at 3.7 µM,-32%
same,growth inhibition,[5]; at 11.0 µM,96% (active)
same,growth inhibition,[5]; at 33.0 µM,95% (active)
same,growth inhibition,[5]; at 100.0 µM,93% (active)
same,growth inhibition,[6]; at 1.2 µM,-44%
same,growth inhibition,[6]; at 3.7 µM,-31%
same,growth inhibition,[6]; at 11.0 µM,97% (active)
same,growth inhibition,[6]; at 33.0 µM,96% (active)
same,growth inhibition,[6]; at 100.0 µM,94% (active)
same,growth inhibition,[7]; at 1.2 µM,-17%
same,growth inhibition,[7]; at 3.7 µM,15%
same,growth inhibition,[7]; at 11.0 µM,96% (active)
same,growth inhibition,[7]; at 33.0 µM,94% (active)
same,growth inhibition,[7]; at 100.0 µM,93% (active)
same,growth inhibition,[8]; at 1.2 µM,-7%
same,growth inhibition,[8]; at 3.7 µM,6%
same,growth inhibition,[8]; at 11.0 µM,98% (active)
same,growth inhibition,[8]; at 33.0 µM,96% (active)
same,growth inhibition,[8]; at 100.0 µM,95% (active)
same,growth inhibition,[9]; at 1.2 µM,-21%
same,growth inhibition,[9]; at 3.7 µM,-20%
same,growth inhibition,[9]; [16],18%
same,growth inhibition,[9]; at 11.0 µM,97% (active)
same,growth inhibition,[9]; at 33.0 µM,95% (active)
same,growth inhibition,[9]; [17],96% (active)
same,growth inhibition,[9]; at 50.0 µM,85.6% (active)
same,growth inhibition,[9]; at 100.0 µM,94% (active)
same,growth inhibition,[10]; at 1.2 µM,-9%
same,growth inhibition,[10]; at 3.7 µM,-1%
same,growth inhibition,[10]; [16],2%
same,growth inhibition,[10]; at 11.0 µM,98% (active)
same,growth inhibition,[10]; at 33.0 µM,97% (active)
same,growth inhibition,[10]; [17],97% (active)
same,growth inhibition,[10]; at 50.0 µM,92% (active)
same,growth inhibition,[10]; at 100.0 µM,94% (active)
same,growth inhibition,[11]; [16],16%
same,growth inhibition,[11]; [17],-2%
same,growth inhibition,[11]; at 50.0 µM,88.8% (active)
same,growth inhibition,[12]; at 1.2 µM,29%
same,growth inhibition,[12]; at 3.7 µM,22%
same,growth inhibition,[12]; at 11.0 µM,98% (active)
same,growth inhibition,[12]; at 33.0 µM,96% (active)
same,growth inhibition,[12]; at 100.0 µM,91% (active)
same,growth inhibition,[13]; [16],18%
same,growth inhibition,[13]; [17],10%
same,growth inhibition,[13]; at 50.0 µM,88.2% (active)
same,growth inhibition,[14]; at 1.2 µM,0%
same,growth inhibition,[14]; at 3.7 µM,23%
same,growth inhibition,[14]; [16],14%
same,growth inhibition,[14]; at 11.0 µM,97% (active)
same,growth inhibition,[14]; at 33.0 µM,96% (active)
same,growth inhibition,[14]; [17],15%
same,growth inhibition,[14]; at 50.0 µM,89% (active)
same,growth inhibition,[14]; at 100.0 µM,95% (active)
same,growth inhibition,[1]; at 1.2 µM,-7%
same,growth inhibition,[1]; at 3.7 µM,-19%
same,growth inhibition,[1]; at 11.0 µM,97% (active)
same,growth inhibition,[1]; at 33.0 µM,96% (active)
same,growth inhibition,[1]; at 100.0 µM,86% (active)
same,growth inhibition,[15]; at 1.2 µM,-7%
same,growth inhibition,[15]; at 3.7 µM,-2%
same,growth inhibition,[15]; at 11.0 µM,98% (active)
same,growth inhibition,[15]; at 33.0 µM,97% (active)
same,growth inhibition,[15]; at 100.0 µM,95% (active)
same,growth inhibition,[2]; at 1.2 µM,-18%
same,growth inhibition,[2]; at 3.7 µM,-22%
same,growth inhibition,[2]; at 11.0 µM,97% (active)
same,growth inhibition,[2]; at 33.0 µM,96% (active)
same,growth inhibition,[2]; at 100.0 µM,93% (active)
same,growth inhibition,[3]; [16],21%
same,growth inhibition,[3]; [17],95% (active)
same,growth inhibition,[3]; at 50.0 µM,91% (active)
same,growth inhibition,[4]; at 1.2 µM,-20%
same,growth inhibition,[4]; at 3.7 µM,5%
same,growth inhibition,[4]; at 11.0 µM,97% (active)
same,growth inhibition,[4]; at 33.0 µM,96% (active)
same,growth inhibition,[4]; at 100.0 µM,93% (active)
